Laboratory results reported in PubChem BioAssay (NCATS).
Inconclusive results are not listed. The source made the active and inactive calls. Calls come from the whole dose curve; as a rule, active = well fitted curve in the direction sought with a large enough effect; inconclusive = small, poorly fitted or top-dose-only effect, or another doubt; inactive = no such curve, though single readings can be large; an effect the other way counts as inactive or inconclusive.

Columns and labels:
Furin (Homo sapiens) = Furin (Homo sapiens) (UniProt P09958); test: Furin counterscreen qHTS for Zika virus inhibitors (AID 1347149); note: nearly all actives have a fitted effect of over 70% in size; note: potency is the fitted concentration of half-maximal effect
Procedure, shortened: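 Counterscreen measures cleavage of 2 microM BOC-RVRR-AMC, below its ~15 microM Km, by 5 nM full-length human furin at pH 7.0 after a 15-min compound preincubation. Inhibition derives from the 15-min fluorescence increase at 37C.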

[1] = Confirmatory screen GU Rhodamine qHTS for Zika virus inhibitors qHTS (AID 1347157); note: nearly all actives have a fitted effect of over 70% in size; note: potency is the fitted concentration of half-maximal effect
Procedure, shortened: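 A qHTS format was used, with compound concentrations ranging up to 114 microM. Each compound was preincubated with 25 nM NS2B-NS3 protease, and the substrate was then added at 1.5 microM. Curves were fitted with a 4-parameter Hill model.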

[2] = ZIKV-mCherry secondary qHTS for Zika virus inhibitors (AID 1347158); note: top concentration of the series differs between compounds
Procedure, shortened: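 This orthogonal imaging screen measured ZIKV-mCherry infection of Vero cells exposed to compound, MOI 1, 48-72 h. Percent infection came from segmented nuclei scored mCherry-positive above 3 SD of negative controls.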

[3] = system: Zika virus NS2B-NS3 protease (linked); test: 384 well plate NINDS AMC confirmatory qHTS for Zika virus inhibitors (AID 1347163); note: potency is the fitted concentration of half-maximal effect; nearly all actives have a fitted effect of over 50% in size
Procedure, shortened: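 Enzyme (5, 30 or 60 nM final) first met test compounds for ~15 min. The AMC-tagged peptide Ac-VKTGKR-AMC followed at 30 microM. Fluorescence was then recorded at 25 min and scaled against no-enzyme and no-inhibitor wells.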

[4] = system: Zika virus NS2B-NS3 protease (linked construct); test: 384 well plate NINDS Rhodamine confirmatory qHTS for Zika virus inhibitors (AID 1347164);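 note: fluorescence from protease cleavage of Ac-LKRR-rhodamine 110 substrate; nearly all actives have a fitted effect of over 65% in size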; note: potency is the fitted concentration of half-maximal effect
Procedure, shortened: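 Linked NS2B-NS3 protease (final 5, 30 or 60 nM) preincubated ~15 minutes with compounds, then 10 microM Ac-LKRR-Rhodamine 110 added. Fluorescence (485/538 nm) read after 25 minutes at room temperature, normalized to no-enzyme and no-inhibitor controls.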

[5] = Tertiary RLuc qRT-PCR qHTS assay for Zika virus inhibitors (AID 1347169); note: top concentration of the series differs between compounds; nearly all actives have a fitted effect of over 55% in size
Procedure, shortened: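 Vero cells (1,000/well) infected with recombinant ZIKV-RLuc (Cambodian) at MOI 1-2 after compound addition, 48-72 hrs at 37 degrees C. Live-cell Renilla luciferase substrate added; luminescence read after 1-1.5 hrs.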

[6] = target: Tyrosyl-DNA phosphodiesterase 1 (Homo sapiens) (UniProt Q9NUW8); test: Confirmation Assay for Inhibitors of Tyrosyl-DNA Phosphodiesterase (TDP1) (AID 489007); conditions: recombinant human TDP1 enzymatic activity, dose-response; note: potency is the fitted concentration of half-maximal effect; nearly all actives have a fitted effect of over 40% in size
Procedure, shortened: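 Loss of AlphaScreen signal reports Tdp1 cleavage of a dual-labelled DNA substrate. Conditions: 1 nM E. coli-derived enzyme, 15 nM substrate, 15 min compound preincubation, 5 min reaction, 10 min bead incubation, all at room temperature.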

[7] = Confirmatory screen NINDS Rhodamine qHTS for Zika virus inhibitors (AID 1347161); note: nearly all actives have a fitted effect of over 60% in size; note: potency is the fitted concentration of half-maximal effect
Procedure, shortened: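 qHTS dose-response: 25 nM linked protease, pH 8.0 Tris/Tween buffer, cpd titration, 15 min RT preinc, 1.5 microM Rhod110 peptide, 15 min reaction (~15% conversion), Ex480/Em540; 4-parameter Hill fit.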

[8] = system: Zika virus NS2B-NS3 protease; test: Primary screen GU AMC qHTS for Zika virus inhibitors (AID 1347154); note: nearly all actives have a fitted effect of over 70% in size
Procedure, shortened: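 Fluorogenic AMC-substrate cleavage by noncovalent NS2B-NS3 protease complex (25 nM, pH 8.0 Tris buffer with Tween 20) followed for 15 minutes at room temperature (~20% conversion). Percent inhibition from ex340/em450 signal change, fitted by 4-parameter Hill equation.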

Measured: Potency

Sequence of Furin (Homo sapiens) (P09958 whole entry, looked up): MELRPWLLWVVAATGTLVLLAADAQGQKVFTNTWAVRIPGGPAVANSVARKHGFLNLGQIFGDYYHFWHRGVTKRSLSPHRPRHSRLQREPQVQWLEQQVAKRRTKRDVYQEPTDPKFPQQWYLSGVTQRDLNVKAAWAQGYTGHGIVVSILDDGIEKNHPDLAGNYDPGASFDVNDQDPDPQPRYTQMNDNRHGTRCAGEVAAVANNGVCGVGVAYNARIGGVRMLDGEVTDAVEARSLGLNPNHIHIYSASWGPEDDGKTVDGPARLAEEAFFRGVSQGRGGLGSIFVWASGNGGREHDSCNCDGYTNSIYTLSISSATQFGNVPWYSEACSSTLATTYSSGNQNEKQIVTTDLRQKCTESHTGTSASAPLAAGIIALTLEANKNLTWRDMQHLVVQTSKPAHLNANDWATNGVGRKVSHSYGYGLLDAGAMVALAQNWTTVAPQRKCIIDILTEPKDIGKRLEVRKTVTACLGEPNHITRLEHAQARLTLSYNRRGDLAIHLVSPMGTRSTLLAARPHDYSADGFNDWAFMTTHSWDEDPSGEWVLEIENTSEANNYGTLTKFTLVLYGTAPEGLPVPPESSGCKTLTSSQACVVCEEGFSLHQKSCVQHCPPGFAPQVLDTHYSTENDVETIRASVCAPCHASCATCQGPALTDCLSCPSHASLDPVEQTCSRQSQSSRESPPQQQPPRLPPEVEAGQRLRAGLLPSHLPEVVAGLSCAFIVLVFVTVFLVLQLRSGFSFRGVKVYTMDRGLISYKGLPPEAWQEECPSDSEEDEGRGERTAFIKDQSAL
Sequence of Tyrosyl-DNA phosphodiesterase 1 (Homo sapiens) (Q9NUW8 whole entry, looked up): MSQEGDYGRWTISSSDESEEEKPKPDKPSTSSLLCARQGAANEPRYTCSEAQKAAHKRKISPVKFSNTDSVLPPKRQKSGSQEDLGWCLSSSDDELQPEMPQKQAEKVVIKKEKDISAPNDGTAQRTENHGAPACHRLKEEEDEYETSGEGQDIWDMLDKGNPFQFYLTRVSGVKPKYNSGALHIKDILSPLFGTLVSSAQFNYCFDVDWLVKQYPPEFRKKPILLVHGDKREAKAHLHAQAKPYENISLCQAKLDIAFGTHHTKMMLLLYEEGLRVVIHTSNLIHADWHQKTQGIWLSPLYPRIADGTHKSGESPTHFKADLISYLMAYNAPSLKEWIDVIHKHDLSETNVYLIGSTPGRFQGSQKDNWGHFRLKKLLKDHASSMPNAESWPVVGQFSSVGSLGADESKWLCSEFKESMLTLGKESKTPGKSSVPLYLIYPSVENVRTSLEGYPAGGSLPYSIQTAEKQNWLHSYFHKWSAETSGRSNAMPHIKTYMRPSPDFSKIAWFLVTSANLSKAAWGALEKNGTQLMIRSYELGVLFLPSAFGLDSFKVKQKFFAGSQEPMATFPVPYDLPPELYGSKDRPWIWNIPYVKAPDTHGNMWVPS

O=C(O)c1cc(-n2c(/C=C\c3ccc(F)cc3)nc3ccccc3c2=O)ccc1Cl
active: [1] 39.8 µM | [3] 200 µM | [4] 141 µM
inactive: Furin (Homo sapiens) | [2] | [5]

O=C(Nc1c(C(=O)O)oc2ccccc12)c1ccc(C(F)(F)F)cc1
inactive: Furin (Homo sapiens) | [2]
active: [1] 15.8 µM | [3] 316 µM | [4] 100 µM

O=C(O)CSc1nc2ccc(NC(=O)COc3ccc(Cl)cc3)cc2s1
inactive: Furin (Homo sapiens) | [2] | [5]
active: [6] 11.2 µM | [1] 31.6 µM | [7] 20 µM | [3] 25.1 µM | [4] 28.2 µM

COc1ccc(S(=O)(=O)c2c(Nc3c(C)cccc3C)sc(C(=O)c3ccc4c(c3)OCO4)c2N)cc1
active: Furin (Homo sapiens) 23.5 µM
inactive: [1] | [7]

N#CC(C#N)=C(N)/C(C#N)=C/c1cc(O)c(O)c(O)c1
active: [1] 44.7 µM | [7] 31.6 µM | [3] 112 µM
not listed: [6]
inactive: all other assays above
